The whole screen tested about 48,000 compounds, of which about 13,000 (27%) showed an effect of 50% or more. The list shows a part of the results.
system: Wolbachia pipientis; test: Anti-Wolbachia Cell-Based Screen; type: functional; parameters: scale not given: in the data most compounds retested in dose-response had high values; conditions: 5 µM

Structure (SMILES)	Percent Effect [%]
O=C(CCn1cccn1)NCC(c1cccs1)N1CCOCC1 (stereo not drawn)	0.8626
Cc1noc([C@@]23CCO[C@@H]2CCN(S(=O)(=O)c2cccnc2)C3)n1	103
Cc1cnc(N2CCc3ncnc(N4CCN(C)CC4)c3CC2)nc1.O=C(O)C(F)(F)F	-5.23
Cc1nc(O)c2nnn(C[C@H]3CCCN3C(=O)c3cccs3)c2n1	86.95
O=C(C1CC1)N1CCC(c2nc(O)c3c(n2)CN(C2CCCC2)CC3)C1 (stereo not drawn)	78.69
COc1ccc(C(=O)N2CCN(C(=O)c3csc(C(C)C)n3)CC2)cc1	-4.051
Cc1ccc(-c2cn3c(n2)CO[C@@H](CNCc2cccnc2)C3)cc1	0.839
CN(C)C(=O)NC1COC2(CCN(C(=O)c3ccc(Cl)cc3)CC2)C1 (stereo not drawn)	-7.709
O=C(O)c1ccc(S(=O)(=O)Nc2ccccc2CC(F)(F)F)c(F)c1	-4.395
Cc1nc(C2CCCN(C(=O)c3cccc4c3OCO4)C2)no1 (stereo not drawn)	12.92
CN(C)C(=O)N1C[C@@H]2CC[C@H](C1)N(C/C=C/c1ccc(F)cc1)C2	7.662
COc1ccccc1CC1CCCN(C(=O)c2cn[nH]c2C)C1 (stereo not drawn)	-7.935
COCCc1noc(CN2CCCCC2Cn2cc(C)cn2)n1 (stereo not drawn)	4.505
CC(C)Cc1cc(C(=O)NC(C)C)[nH]n1	116
CN(Cc1cc(=O)c(O)co1)C1CCCN(c2ccccc2)C1 (stereo not drawn)	-2.476
CN(C(=O)c1ccccn1)c1nc2c(s1)CCc1c-2cnn1C	-10.1
CC(C)N1CCCC2(CCN(Cc3nncn3C(C)C)C2)C1=O (stereo not drawn)	92.74

Structure (SMILES)	Percent Effect [%]
CC(CC(=O)N1CCCS1(=O)=O)c1ccccc1C(F)(F)F (stereo not drawn)	-9.75
Cc1ccc(NC(=O)CNc2cccc3c2CCCC3)c(Br)c1	9.995
O=C(C[S+]([O-])Cc1csc(C2CCCC2)n1)NC1CCCC1 (stereo not drawn)	-2.557
O=C(Nc1cccnc1)[C@H]1C[C@H]2OCC[C@H]2N(C(=O)c2ccsc2)C1.O=C(O)C(F)(F)F	-10.81
O=S(=O)(N(Cc1ccccn1)C1CC1)N1CCCC1c1ccco1 (stereo not drawn)	17.98
CNC(=O)CCc1cc(C2CCCCN2C(C)C)nc(C)n1 (stereo not drawn)	119
Cc1c(C)n(Cc2ccccn2)c2nc3c(c(N)c12)CCCC3	5.52
Cc1noc(C)c1CN1CCC2(CCN(Cc3cccc(F)c3)CC2)C1.O=C(O)C(F)(F)F.O=C(O)C(F)(F)F	108.5
Cc1oc(-c2nc(C#N)c(N(C)C)o2)cc1S(=O)(=O)N1CCCC1	17.91
Cc1nn(C)cc1CN(Cc1ccccn1)Cc1ccccc1Cl	76.4
O=C(O)C(F)(F)F.O=C(O)C(F)(F)F.O=C1COC2(CCN(Cc3ccncc3)CC2)CN1c1ccccc1	106.6
CN(Cc1ccccc1)CC(C)(C)NC(=O)c1cnns1	-3.698
CCCS(=O)(=O)N1C[C@@H]2CN(Cc3cnn(C)c3)CCO[C@@H]2C1.O=C(O)C(F)(F)F	-20.93
CN1CCCN(c2nc(C3CC3)ns2)CC1	-64.99
O=C(O)C(F)(F)F.O=S(=O)(c1cccs1)N1CC[C@H]2[C@H]1CCN2CC1CC1	-12.79
CN1C[C@@H](C(=O)NC2CC2)[C@@]2(COc3ccc(F)cc3C2=O)C1	74.8

From ChEMBL document CHEMBL3988442, “University of Dundee, Small-Polar-MMV Screening Library” (2021)
